Screening data from PubChem BioAssay.
TR-FRET SRC-2 ct = TR-FRET artefact, counter-screen to PPARgamma/SRC-2 agonist assay. hits give high values. TR-FRET ratio at 8 µM. 0.4% of 200,000 active. AID 1049
PPARg SRC-1 ag = agonists of human PPARgamma SRC-1 coactivator recruitment; P37231; PPARgamma-SRC-1 coactivator recruitment biochemical assay; activation, % at 8 µM; 0.41% of 200,000 active; in the data active = activation above about 19%;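 also: 0% = DMSO and 100% = reference agonist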
SRC3 TRFRET art = flags TR-FRET format artefacts in PPARgamma SRC-3 recruitment agonist screen; TR-FRET ratio at 8 µM; TR-FRET artefact counter-screen, PPARgamma/SRC-3 format; hits give high values; 0.39% of 99,000 active
SRC1 TRFRET art = TR-FRET artefact, counter-screen to PPARgamma/SRC-1 agonist assay; TR-FRET detection artefact counter-screen, emission ratio; hits give high values; 0.34% of 99,000 active; AID 1051; TR-FRET ratio at 8 µM; in the data active = TR-FRET ratio above about 2300
PPARg SRC3 recr = PPARgamma-driven SRC-3 recruitment agonism | P37231 | biochemical PPARgamma/SRC-3 coactivator recruitment assay | activation, % at 8 µM | 0.26% of 200,000 active | AID 731; in the data active = activation above about 23%;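 also: 0% = DMSO and 100% = reference agonist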
PPARg SRC2 recr = PPARgamma-driven SRC-2 recruitment agonism; AID 1032; PPARgamma LBD-SRC-2 recruitment, biochemical; 0.34% of 200,000 active; activation, % at 8 µM; in the data active = activation above about 22%;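 also: 0% = vehicle and 100% = reference agonist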
The depositor's hits bear a star; / = no result shown. This is a sample that favours compounds with a hit; in the whole collection about 0.9% have one here. Rule as the data show it, unless noted: active = TR-FRET ratio above about 2000; inactive = the rest.

SMILES	TR-FRET SRC-2 ct	PPARg SRC-1 ag	SRC3 TRFRET art	SRC1 TRFRET art	PPARg SRC3 recr	PPARg SRC2 recr
O=C(COC(=O)CCN1C(=O)c2cccc([N+](=O)[O-])c2C1=O)NCc1ccccc1	1993*	4	1749	1745	1	4
C/C(=N\N=C1\NC(=O)CC(C(=O)O)S1)c1ccc(F)cc1 (configuration not stated)	1531	16	1450	2658*	2	-6
Cc1ccsc1/C=N/Nc1nc2ccccc2[nH]1	1670	13	1746	2515*	8	17
CCO[C@@H]1OC(C(=O)N2CCN(Cc3ccc4c(c3)OCO4)CC2)=C[C@H](c2csc3ccccc23)[C@H]1CCCO	1593	9	1578	2146	6	23*
CN1CCc2c(sc3c2C(=O)NC(c2ccc(-c4cccc(Cl)c4)o2)N3)C1 (configuration not stated)	1595	17	1691	2385*	8	8
O=S(=O)(Nc1ccc(C(F)(F)F)cc1)c1cnc[nH]1	1467	8	1657	1541	-1	6
CN(C)C(=O)COC(=O)c1ccccc1Sc1ccccc1C#N	1720	13	1480	1957	4	12
Cc1cccc(NC(=O)c2cc(-c3ccc(C)s3)nc3ccccc23)n1	2007*	13	2191*	2018	3	7
COc1ccc(NS(=O)(=O)c2c(C)n(C)c(=O)n(C)c2=O)cc1OC	1716	-4	/	/	3	24*
O=C(CCCCCn1c(=S)[nH]c2ccc(N3CCOCC3)cc2c1=O)NCc1ccc2c(c1)OCO2	1663	3	3424*	1919	13	6
CC(=O)Nc1cccc(NC(=O)c2ccc(C)c([N+](=O)[O-])c2)c1	1815	9	1862	2324*	3	5
O=C(COC(=O)c1cc(Br)ccc1O)Nc1cc(S(=O)(=O)N2CCCC2)ccc1Cl	1710	0	2102*	2170	2	-3
Cc1ccc(S(=O)(=O)N2CCN(Cc3ccccc3)CC2)c(C)c1N(C)S(=O)(=O)c1ccccc1	1733	-1	1706	1892	7	6
O=C(Cn1cnc2c(nnn2Cc2ccccc2F)c1=O)N1CCN(c2ccccc2)CC1	1480	-4	/	/	2	1
COc1cc(-c2nnc(SCC(=O)N3c4ccccc4Sc4ccccc43)o2)cc(OC)c1OC	1583	2	/	/	7	-3
COC(C(=O)Nc1c(F)cccc1F)c1ccccc1 (configuration not stated)	1318	4	1443	1613	-4	-10
COc1ccc(NC(=O)COC(=O)c2ccc(F)cc2F)cc1	1971*	11	1571	1852	12	6
O=C(CCCCCn1c(=S)[nH]c2ccc(N3CCOCC3)cc2c1=O)NCc1ccccc1Cl	1729	7	3063*	1939	13	9
CN(Cc1ccccc1)S(=O)(=O)c1ccc(Cl)nc1	1574	6	/	/	12	3
CCc1nc(SCC(=O)Nc2ccc3c(c2)OCCO3)c2oc3ccccc3c2n1	1553	67*	/	/	-5	1
N#Cc1c(NC(=S)NC(=O)Cc2cccs2)sc2c1CCCCC2	1527	4	/	/	8	7
N#Cc1c(-c2ccco2)nc(SCC(=O)Nc2ccc(S(N)(=O)=O)cc2)[nH]c1=O	1576	5	/	/	-3	7
Cc1[nH]c2ccccc2c1/C=N/Nc1ccccn1	2002*	15	1761	1781	9	10
CC(C)(C)c1cc[n+](/C(C(=S)Nc2ccccc2F)=C(/[O-])c2ccc3c(c2)OCCO3)cc1	1596	7	1459	1902	3	6
CCOc1ccc2[nH]c(=O)c(C(c3nnnn3C3CCCCC3)N3CCN(C)CC3)cc2c1 (configuration not stated)	1495	23*	1653	2124	1	5
COc1ccc(Nc2ccc(Nc3ccc(OC)cc3)nn2)cc1	1769	13	1723	2360*	14	18
O=C(COC(=O)c1cccc(S(=O)(=O)N2CCOCC2)c1)Nc1nc(-c2ccccc2Cl)cs1	1499	9	/	/	3	2
COc1ccc(-c2cc(C(F)F)n3ncc(C(=O)N4CCCc5ccccc54)c3n2)cc1	1419	-4	1947	1529	26*	-3
S=C(Nc1ccc(Cl)c(Cl)c1)NN1CCOCC1	1644	8	1559	1792	1	1
CCOC(=O)/C(C#N)=C\c1ccc(CC)s1	1512	-4	/	/	-9	-4
